This passage reports outcome results from PubChem BioAssay AID651692 (Broad Institute, 2012).

Each structure is given as a SMILES string. Measured potencies and affinities stand elsewhere. Calls of active or inactive are those of the source.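 How the source made its calls: active means fitted half-maximal concentration for loss of cell signal no higher than twice the top valid tested concentration; inconclusive means flat curve at 30 to 70% inhibition, or poor fit; inactive means flat within 30%, signal rise, or potency above limit.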

This experiment in a line: cytotoxicity toward MDA-MB-231 breast cancer cells – cell-based, CellTiter-Glo luminescence, cherry-pick, cytotoxicity control for RAD54 inhibitor project, dose response (AID 651692).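 Further: more negative values mean stronger loss of viable cell signal.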 As to conditions: MDA-MB-231 viability, 24 h; series mostly up to 26 µM.
Regarding `COC(=O)c1c(NC(=O)c2ccc([N+](=O)[O-])o2)sc2c1CCN(C(C)C)C2`, the result was inactive.
For `CCCCN(CC)CCNC(=S)Nc1ccc2nc(N3CCN(C)CC3)cc(C)c2c1`, the compound was classed as inactive.
For the compound `CCN1CCN(CCCNC(=O)c2cc3c(=O)[nH]c4ccccc4c3s2)CC1`, the call was inactive.
Regarding `CCN(CC)CCNc1ccc(CO)c2oc3cc(Cl)ccc3c(=O)c12`, the outcome was inactive.
On to `COc1ccc(Nc2c3c(nc4ccc(C)cc24)CCC3)cc1`, for which the call was inactive.
Regarding `CCCN1CCN(CCCNC(=O)c2cc3c(=O)n(C)c4ccccc4c3n2C)CC1`, the compound was called inactive.
`C=CCN1C(=O)C(C)(C)Nc2ccccc21`: the result was inactive.
As for `CC(C)NC1CCC(Nc2ccnc3cc(Cl)ccc23)CC1` (stereo not given), the outcome was inactive.
`COc1ccc(C(=O)Nc2ccc3nc(N4CCN(C)CC4)cc(C)c3c2)c(OC)c1`: the compound was classed as inactive.
On to `CCCCN(C)CCNC(=O)c1cc2cc3ccc(OC)cc3nc2o1`, for which the compound was classed as inactive.
Consider `CCN1CCc2c(sc(NC(=O)c3ccc(C(=O)c4ccccc4)cc3)c2C(N)=O)C1`, for which the outcome was inactive.
To `COc1cccc(-c2nc(NCCN3CCOCC3)c3ccccc3n2)c1O` belongs “inactive”.
With `CCN1CCN(c2nc(N)c([N+](=O)[O-])c(Nc3cccc(C)c3)n2)CC1`, the compound was called inactive.
As for `CCCC(c1nnnn1Cc1ccc(OC)cc1)N1CCN(c2ccccc2)CC1` (stereo not given), the result was inactive.
As for `O=C(NCCCN1CCCC1)c1cc2c(Cl)nc3ccccc3c2s1`, the compound was called inactive.
Regarding `CN(C)CCCN1C(=O)c2cccc3cccc(c23)C1=O`, the outcome was inactive.
`CCN(CC)CCNC(=O)c1cc2c(-c3ccc(Cl)cc3)nn(C)c2s1`: the compound was classed as inactive.
On to `CN1CCN(c2ncnc3c2[nH]c2ccc(F)cc23)CC1`, for which the outcome was inactive.
On to `c1cncc(Nc2c3ccccc3nc3ccccc23)c1`, for which the result was inactive.
Take `CCn1c(=N)c(C(=O)NC)cc2c(=O)n3cccc(C)c3nc21`: the compound was classed as inactive.
As to `O=C1C(c2ccc(F)cc2)N(C2CCCCC2)C(=O)CN1C1CCCC1` (stereo not given), the call was inactive.
As to `CC(=O)Nc1cc(-c2cccc(C(=O)NCCN(C)C)c2)cn2c(-c3ccccc3)cnc12`, the call was inactive.
On to `Cn1nc(-c2ccccc2)cc1NS(=O)(=O)c1ccc(C#N)cc1`, for which the compound was called inactive.
To `CCN1CCN(c2cc(C)c3cc(NC(=S)NCCN(C)C)ccc3n2)CC1` belongs “inactive”; to `Cc1cc2ccc3ccccc3c2cc1CN(C)C`, “inactive”.
Take `O=c1c2ccccc2oc2cc(NCCCN3CCOCC3)ccc12`: the compound was called inactive.
For the compound `Cc1ccc(Nc2cc(C)nc3c(C)cccc23)cc1`, the outcome was inactive.
As for `Cc1ccc2nc(C)c3c(c2c1)N(c1ccc(F)cc1)CC3`, the result was inactive.
Take `COc1cccc(-c2cc3nc(NCCCN(C)C)n(C)c(=O)c3s2)c1`: the compound was called inactive.
To `COc1cccc2sc3cc(NCC[C@@H]4CCCN4C)ccc3c(=O)c12` belongs “inactive”.
In the case of `CN(C)CCCN(C(=O)c1ccc([N+](=O)[O-])o1)c1nc2cc3c(cc2s1)OCO3`, the result was inactive.
Consider `Cc1cccc(Cn2c(Sc3nc(C)cs3)nc3c2c(=O)[nH]c(=O)n3C)c1`, for which the outcome was inactive.
Consider `Cc1c(Cl)ccc(S(=O)(=O)NCCCn2ccnc2)c1Cl`, for which the result was inactive.
Regarding `Cc1ccc2[nH]c(=O)c3cc(C(=O)NCCN4CCN(C)CC4)sc3c2c1`, the compound was called inactive.
Regarding `Cc1c(C)n(CCN(C)C)c2ccc(C(=O)OCCN(C)C)cc12`, the compound was called inactive.
For `Cc1nc2ccccc2c2oc(C(=O)NCCCN3CCC(C)CC3)cc12` the value was “inactive”; for `Cc1[nH]ccc2c1[nH]c1cc(=O)ccc12`, “inactive”.
To `COc1ccccc1NC(=O)CNC(=O)c1ccccc1` belongs “inactive”; to `Cc1ccc2nc(Cl)c3cc(C(=O)NCCCN4CCCC4)sc3c2c1`, “inactive”.
Consider `Cc1cccn2c(=O)c3cc(C(=O)NC4CCCC4)c(=N)n(CCCN4CCOCC4)c3nc12`, for which the call was inactive.
